# Measured values: PubChem BioAssay (NCATS)
# Records with an inconclusive call do not appear. Values without a mark were called inactive. Calls of active or inactive are those of the source. Calls follow the shape of the dose curve; as a rule, active = well fitted inhibition curve with a large enough effect; inconclusive = small, poorly fitted or top-dose-only effect; inactive = no such curve, though single readings can be large or run the other way.
# Target: Rap guanine nucleotide exchange factor 4 (Homo sapiens) (UniProt Q8WZA2)
# Sequence (Q8WZA2 whole entry, looked up): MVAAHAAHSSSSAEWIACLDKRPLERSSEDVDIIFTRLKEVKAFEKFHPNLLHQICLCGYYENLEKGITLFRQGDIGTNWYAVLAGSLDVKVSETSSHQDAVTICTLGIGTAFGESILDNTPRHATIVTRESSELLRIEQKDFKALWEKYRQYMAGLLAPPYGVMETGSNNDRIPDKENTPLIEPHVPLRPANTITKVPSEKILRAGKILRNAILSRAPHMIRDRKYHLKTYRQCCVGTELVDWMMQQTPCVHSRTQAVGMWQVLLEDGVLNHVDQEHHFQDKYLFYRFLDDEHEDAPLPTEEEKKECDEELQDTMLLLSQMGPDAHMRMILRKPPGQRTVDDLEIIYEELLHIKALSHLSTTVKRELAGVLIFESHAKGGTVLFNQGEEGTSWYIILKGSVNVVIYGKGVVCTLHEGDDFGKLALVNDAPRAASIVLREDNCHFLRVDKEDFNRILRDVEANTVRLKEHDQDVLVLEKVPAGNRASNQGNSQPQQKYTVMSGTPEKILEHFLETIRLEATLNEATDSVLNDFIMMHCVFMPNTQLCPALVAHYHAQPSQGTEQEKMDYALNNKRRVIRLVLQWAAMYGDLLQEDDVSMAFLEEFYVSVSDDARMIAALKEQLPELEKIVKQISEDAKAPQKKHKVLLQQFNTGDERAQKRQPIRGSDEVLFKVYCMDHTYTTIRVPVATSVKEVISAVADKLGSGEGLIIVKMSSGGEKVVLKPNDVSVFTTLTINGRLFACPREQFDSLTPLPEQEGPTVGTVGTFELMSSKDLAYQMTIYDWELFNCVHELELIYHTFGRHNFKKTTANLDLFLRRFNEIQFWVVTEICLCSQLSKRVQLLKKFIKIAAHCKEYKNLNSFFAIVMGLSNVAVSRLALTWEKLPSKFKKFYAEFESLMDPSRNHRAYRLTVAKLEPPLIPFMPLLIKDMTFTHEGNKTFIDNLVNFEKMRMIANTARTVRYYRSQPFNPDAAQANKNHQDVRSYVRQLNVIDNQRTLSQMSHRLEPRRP
# Assay: Confirmatory qHTS for antagonist of cAMP-regulated guanine nucleotide exchange factor 4 (EPAC2) (AID 1645885); also: nearly all actives have a fitted effect of over 25% in size; as to activity change, negative = inhibition: % is scaled to controls: 0 for no effect and ±100 for the full control effect
# Details: EPAC2 Rap1B-BODIPY-GDP exchange fluorescence, biochemical; series mostly up to 12.7 µM; activity change, negative = inhibition: at the top concentration
# Potency is read from the fitted curve at half-maximal effect.
SMILES,outcome,"activity change, negative = inhibition",Potency
COc1cc(-c2cc(OC)c3c(C)oc(C)c3c(=O)c2)ccc1OC(=O)c1ccccc1F,inactive [at 12.7 µM],,
O=C(NCc1ccccc1)C(c1ccccc1)n1c(=O)c(-c2ccco2)nc2ccccc21 (stereo not given),,2.72%,
CC(C)c1ccc(/C=C/C(=O)Nc2ccc(CN3CCOCC3)cc2)cc1,,,95.3 µM (active)
Oc1cccc(C=Nc2cccc3ccccc23)c1O,,13.9% [at 114 µM],
CCCC1=C(C(=O)OCC)C(c2ccco2)C(C#N)=C(N)O1 (stereo not given),,-19.8%,
O=C(Nc1ccc(Br)cc1C(=O)O)c1ccc2c(c1)C(=O)N(Cc1ccccc1)C2=O,,48% [at 114 µM],
Cc1ccc(C(=O)c2cn(Cc3cccc(C)c3)c3nc(C)ccc3c2=O)cc1,,-26.4%,
Clc1ccc(C(c2ccccc2)c2c[nH]c3ccccc23)s1 (stereo not given),,-14%,
CC(C)(C)Cc1c(-c2ccccc2)nc2ccc(Cl)cn12,,-17.2%,
O=c1[nH][nH]c(-c2ccccc2O)c1C(C[N+](=O)[O-])c1ccc(Br)cc1 (stereo not given),,4.11%,
C=CS(=O)(=O)N(Cc1ccccc1Br)[C@H](CO)CC(C)C,,-10.8%,
CC1=NN(c2cccc(C(=O)O)c2)C(=O)/C1=C\C=C/c1ccccc1,,31.9% [at 114 µM],
Cc1ccc(Nc2nnc(-c3ccc(C)c(S(N)(=O)=O)c3)c3ccccc23)cc1,inactive [at 12.7 µM],,
COc1ccc(-c2[nH]c(-c3ccc(F)cc3)nc2SCC(=O)Nc2ccc(OC)c(OC)c2)cc1,,71.4%,
CN(C)S(=O)(=O)c1ccc(N2CCCC2)c(C(=O)NCC2COc3ccccc3O2)c1 (stereo not given),,,30.1 µM (active)
CC(=O)N1N=C(c2ccc(Cl)cc2)CC1c1ccc([N+](=O)[O-])cc1 (stereo not given),,-5.32%,
O=C(NCc1ccc2c(c1)CCN2C(=O)c1ccccc1)Nc1cccc(C(F)(F)F)c1,,8.78%,
O=C(CC(c1ccccc1)c1cc(Cl)ccc1O)N1CCCC1 (stereo not given),,63.5% [at 114 µM],
c1cc(-c2cc3nc(NC4CCCCC4)ccn3n2)ccc1OCCN1CCOCC1,,-15.6% [at 114 µM],
COc1ccc(Cn2c(-c3ccc(C)cc3)nc3c(c(=O)c4ccccc4n3C)c2=O)cc1,,-12.1%,

SMILES,outcome,"activity change, negative = inhibition",Potency
C=CCN1C(=O)[C@@H]2Cc3c([nH]c4ccccc34)C(c3ccc(O)cc3)N2C1=S (stereo not given in full),,38.1% [at 114 µM],
CN(C)c1ccc(-c2[nH][nH]c(=O)c2NC(=O)c2ccccn2)cc1,,-22.1% [at 114 µM],
O=C(CSc1nc(O)cc(=O)n1-c1ccccc1)Nc1ccc2c3c(cccc13)CC2,,-11.5%,
N#C/C(=C/C1=C(N2CCOCC2)C(=C/c2cccc([N+](=O)[O-])c2)/CC1)C(=O)Nc1ccccc1F,,-10.2%,
N#Cc1c(NC(=O)CSc2ncnc3sccc23)oc(-c2ccco2)c1-c1ccco1,,,84.9 µM (active)
CCn1c(SCC(=O)N/N=C/C=C/c2ccco2)nnc1-c1ccccc1,,-17.4% [at 114 µM],
COc1ccc2c(c1)Cc1sc(NC(=O)c3ccccc3C)nc1-2,,34.5%,
Cc1ccc2[nH]cc(C(c3ccccc3)c3ccc(Cl)s3)c2c1 (stereo not given),,12.3%,
CCc1nc2c(OCCC3CCCCC3)cccn2c1N(C)C(=O)c1ccc(C)cc1,inactive; activator; fitted 16.9441 uM,,
CCOc1cc(CNCCSc2nnnn2C)ccc1OCc1ccc(Cl)cc1Cl,,,4.26 µM (active)
CC(C)N(Cc1ccccc1)C(=O)c1nc(-c2ccc(Cl)cc2)n2c1CCCCC2,inactive [at 12.7 µM],,
O=C(Nc1ccc(S(=O)(=O)Nc2nccs2)cc1)c1cc(-c2ccccn2)nc2ccccc12,,-9.59%,
COc1ccc(OC)c(CNC(=O)CCCc2cn(C)c3ccccc23)c1,,-37.6% [at 114 µM],
Cc1ccc(C)c(Cn2c(CN(C)Cc3ccccc3)nc3c2c(=O)n(C)c(=O)n3C)c1,,-1.76% [at 114 µM],
Cc1ccc(Cn2ccnc2SCC(=O)Nc2ccc3c(c2)OCO3)cc1,,16%,
COc1ccc(OC)c(C(=O)c2coc3cc(Br)c(O)c(Br)c23)c1,inactive; activator; fitted 4.7755 uM,,
Cc1ccc(N(Cc2ccc([N+](=O)[O-])cc2)C(=O)c2ccco2)cc1,,,15.1 µM (active)
CCn1c(SCC(=O)N/N=C/C=C\c2ccco2)nc2ccccc21,,62.7% [at 114 µM],
COc1cc(C2CC(=O)Oc3cc(C)c(Br)c(C)c32)cc(OC)c1OC (stereo not given),,-40.1%,
CCc1nc(Oc2cccc(F)c2)c2oc3ccccc3c2n1,,-24.4%,

# Target: Rap guanine nucleotide exchange factor 3 (Homo sapiens) (UniProt O95398)
# Sequence (O95398 whole entry, looked up): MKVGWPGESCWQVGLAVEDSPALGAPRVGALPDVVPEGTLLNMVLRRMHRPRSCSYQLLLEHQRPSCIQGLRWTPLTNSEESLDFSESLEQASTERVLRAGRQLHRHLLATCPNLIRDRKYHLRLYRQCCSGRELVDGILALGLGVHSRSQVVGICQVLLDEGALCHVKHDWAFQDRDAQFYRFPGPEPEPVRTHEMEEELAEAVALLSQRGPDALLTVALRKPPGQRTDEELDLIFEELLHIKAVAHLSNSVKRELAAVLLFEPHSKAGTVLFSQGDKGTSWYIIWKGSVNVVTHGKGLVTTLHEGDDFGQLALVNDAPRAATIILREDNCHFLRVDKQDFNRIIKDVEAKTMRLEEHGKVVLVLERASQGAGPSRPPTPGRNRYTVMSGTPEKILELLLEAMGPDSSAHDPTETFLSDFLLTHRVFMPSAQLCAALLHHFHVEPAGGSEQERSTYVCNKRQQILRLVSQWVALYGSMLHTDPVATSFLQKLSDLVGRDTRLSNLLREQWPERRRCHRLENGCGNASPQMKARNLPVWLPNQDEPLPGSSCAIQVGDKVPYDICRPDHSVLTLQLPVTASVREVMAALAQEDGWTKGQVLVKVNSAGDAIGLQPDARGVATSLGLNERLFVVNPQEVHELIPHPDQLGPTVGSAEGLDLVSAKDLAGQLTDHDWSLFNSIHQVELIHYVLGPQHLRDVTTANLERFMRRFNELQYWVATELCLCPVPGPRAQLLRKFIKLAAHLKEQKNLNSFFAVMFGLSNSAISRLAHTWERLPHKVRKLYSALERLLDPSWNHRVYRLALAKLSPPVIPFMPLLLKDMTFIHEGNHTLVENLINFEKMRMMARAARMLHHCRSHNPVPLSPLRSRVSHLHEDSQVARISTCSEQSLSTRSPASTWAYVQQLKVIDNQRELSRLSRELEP
# Assay: Counterscreen qHTS for antagonist of cAMP-regulated guanine nucleotide exchange factor 3 (EPAC1) (AID 1645888);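 as to activity change, negative = inhibition: fluorescence loss as bound BODIPY-GDP is released from Rap1B; % of control where 0% means no effect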
# Details: Rap1B-BODIPY-GDP nucleotide exchange, fluorescence; series mostly up to 154 µM; activity change, negative = inhibition: at the top concentration
# Outline: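 Rap1B–BODIPY-GDP (250 nM) with 50 uM GDP; compounds pin-transferred to 9.74 nM–152 uM final (activator) or from 7.32 nM upwards (inhibitor). Fluorescence Ex/Em 480/540 nm read at 5 and 30 min, then after adding cAMP or buffer, at room temperature.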
SMILES,"activity change, negative = inhibition",Potency
COc1cc(-c2cc(OC)c3c(C)oc(C)c3c(=O)c2)ccc1OC(=O)c1ccccc1F,-5.61%,
O=C(NCc1ccccc1)C(c1ccccc1)n1c(=O)c(-c2ccco2)nc2ccccc21 (stereo not given),5.07% [at 30.8 µM],
CC(C)c1ccc(/C=C/C(=O)Nc2ccc(CN3CCOCC3)cc2)cc1,-30.4%,
Oc1cccc(C=Nc2cccc3ccccc23)c1O,8.98%,
CCCC1=C(C(=O)OCC)C(c2ccco2)C(C#N)=C(N)O1 (stereo not given),-11% [at 30.8 µM],
O=C(Nc1ccc(Br)cc1C(=O)O)c1ccc2c(c1)C(=O)N(Cc1ccccc1)C2=O,0.136%,
Cc1ccc(C(=O)c2cn(Cc3cccc(C)c3)c3nc(C)ccc3c2=O)cc1,-1.51%,
Clc1ccc(C(c2ccccc2)c2c[nH]c3ccccc23)s1 (stereo not given),33.7%,
CC(C)(C)Cc1c(-c2ccccc2)nc2ccc(Cl)cn12,-2.23% [at 30.8 µM],
O=c1[nH][nH]c(-c2ccccc2O)c1C(C[N+](=O)[O-])c1ccc(Br)cc1 (stereo not given),6.76%,
C=CS(=O)(=O)N(Cc1ccccc1Br)[C@H](CO)CC(C)C,-13.6% [at 30.8 µM],
CC1=NN(c2cccc(C(=O)O)c2)C(=O)/C1=C\C=C/c1ccccc1,9.25%,
Cc1ccc(Nc2nnc(-c3ccc(C)c(S(N)(=O)=O)c3)c3ccccc23)cc1,23.2%,
COc1ccc(-c2[nH]c(-c3ccc(F)cc3)nc2SCC(=O)Nc2ccc(OC)c(OC)c2)cc1,-19.5%,
CN(C)S(=O)(=O)c1ccc(N2CCCC2)c(C(=O)NCC2COc3ccccc3O2)c1 (stereo not given),7.95%,
CC(=O)N1N=C(c2ccc(Cl)cc2)CC1c1ccc([N+](=O)[O-])cc1 (stereo not given),2.9% [at 30.8 µM],
O=C(NCc1ccc2c(c1)CCN2C(=O)c1ccccc1)Nc1cccc(C(F)(F)F)c1,-10.1%,
O=C(CC(c1ccccc1)c1cc(Cl)ccc1O)N1CCCC1 (stereo not given),-3.54%,
c1cc(-c2cc3nc(NC4CCCCC4)ccn3n2)ccc1OCCN1CCOCC1,-10.7%,
COc1ccc(Cn2c(-c3ccc(C)cc3)nc3c(c(=O)c4ccccc4n3C)c2=O)cc1,-16.2% [at 30.8 µM],

SMILES,"activity change, negative = inhibition",Potency
C=CCN1C(=O)[C@@H]2Cc3c([nH]c4ccccc34)C(c3ccc(O)cc3)N2C1=S (stereo not given in full),5.99%,
CN(C)c1ccc(-c2[nH][nH]c(=O)c2NC(=O)c2ccccn2)cc1,-1.73%,
O=C(CSc1nc(O)cc(=O)n1-c1ccccc1)Nc1ccc2c3c(cccc13)CC2,-9.82% [at 30.8 µM],
N#C/C(=C/C1=C(N2CCOCC2)C(=C/c2cccc([N+](=O)[O-])c2)/CC1)C(=O)Nc1ccccc1F,-3.26% [at 30.8 µM],
N#Cc1c(NC(=O)CSc2ncnc3sccc23)oc(-c2ccco2)c1-c1ccco1,12.7%,
CCn1c(SCC(=O)N/N=C/C=C/c2ccco2)nnc1-c1ccccc1,17%,
COc1ccc2c(c1)Cc1sc(NC(=O)c3ccccc3C)nc1-2,13.3%,
Cc1ccc2[nH]cc(C(c3ccccc3)c3ccc(Cl)s3)c2c1 (stereo not given),21.6%,
CCc1nc2c(OCCC3CCCCC3)cccn2c1N(C)C(=O)c1ccc(C)cc1,-19.1%,
CCOc1cc(CNCCSc2nnnn2C)ccc1OCc1ccc(Cl)cc1Cl,,63.1 µM (active)
CC(C)N(Cc1ccccc1)C(=O)c1nc(-c2ccc(Cl)cc2)n2c1CCCCC2,0.694%,
O=C(Nc1ccc(S(=O)(=O)Nc2nccs2)cc1)c1cc(-c2ccccn2)nc2ccccc12,-7.32% [at 30.8 µM],
COc1ccc(OC)c(CNC(=O)CCCc2cn(C)c3ccccc23)c1,3.05%,
Cc1ccc(C)c(Cn2c(CN(C)Cc3ccccc3)nc3c2c(=O)n(C)c(=O)n3C)c1,17.6%,
Cc1ccc(Cn2ccnc2SCC(=O)Nc2ccc3c(c2)OCO3)cc1,5.21%,
COc1ccc(OC)c(C(=O)c2coc3cc(Br)c(O)c(Br)c23)c1,33.1%,
Cc1ccc(N(Cc2ccc([N+](=O)[O-])cc2)C(=O)c2ccco2)cc1,9.7%,
CCn1c(SCC(=O)N/N=C/C=C\c2ccco2)nc2ccccc21,16.1%,
COc1cc(C2CC(=O)Oc3cc(C)c(Br)c(C)c32)cc(OC)c1OC (stereo not given),-6.95% [at 30.8 µM],
CCc1nc(Oc2cccc(F)c2)c2oc3ccccc3c2n1,21.7%,
